Each structure is given as a SMILES string. Records with an inconclusive call do not appear. Active and inactive are the calls of the source. Rule for the calls, unless noted: active = hit-call score of the fitted dose curve at least 0.9, where 1 is the maximum; inactive = score below 0.9.

In assay [1] the target is human Thyroid Receptor alpha (THRa1), THRA (gene 7067) (UniProt P10827). Put plainly: ATG_THRa1_TRANS: Attagene TRANS-FACTORIAL HepG2 Assay for human Thyroid Receptor alpha (THRa1) (AID 2283014; active = hit-call score of the fitted dose curve at least 0.9, where 1 is the maximum). Put shortly: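 Measured here is mRNA from a GAL4-UAS reporter in transfected HepG2 cells carrying a Gal4-fused receptor, 24 h post-dose. DMSO served as negative control and baseline.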

Read-out in assay [2]: E-selectin (Homo sapiens) (UniProt P16581)
Nature of the assay: BSK_3C_Eselectin: BioMAP Diversity Plus: 3C Assay for Eselectin Biomarker Activity (AID 2283015).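 For outcome: cell surface E-selectin protein quantified by ELISA 24 h after dosing.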 As to conditions: primary human endothelial cells (HUVEC); actives raise or lower the signal. Put shortly: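 Endpoint derived by bidirectional fitting against DMSO vehicle; signal is ELISA-detected E-selectin from primary HUVEC at 24 h post-dosing, with parallel SRB staining (0.1% SRB, 560 nm) flagging cytotoxicity.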

Read-out in assay [3]: Interleukin-1 alpha (IL1a), IL1A (gene 3552)
Put plainly: BSK_BE3C_IL1a: BioMAP Diversity Plus: BE3C Assay for Interleukin-1 alpha (IL1a) Biomarker Activity (AID 2283016). The following applies: primary human bronchial epithelial cells; actives raise or lower the signal. Put shortly:
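BE3C primary human bronchial epithelium; cpd 24 h; IL-1a by ELISA; bidirectional fit vs DMSO; parallel SRB (0.1% SRB, 10% TCA fix, 560 nm) for cytotoxicity.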

Read-out in assay [4]: Monocyte Chemoattractant Protein-1 (MCP1), CCL2 (gene 6347)
Nature of the assay: BSK_3C_MCP1: BioMAP Diversity Plus: 3C Assay for Monocyte Chemoattractant Protein-1 (MCP1) Biomarker Activity (AID 2283017). The following applies: primary human endothelial cells (HUVEC); actives raise or lower the signal. Put shortly:
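Using human vascular primary endothelium, researchers measured MCP-1 by ELISA 24 h after treatment, with DMSO serving as negative control for bidirectional fitting.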

Read-out in assay [5]: Monocyte Chemoattractant Protein-1 (MCP1), CCL2 (gene 6347)
Put plainly: BSK_4H_MCP1: BioMAP Diversity Plus: 4H Assay for Monocyte Chemoattractant Protein-1 (MCP1) Biomarker Activity (AID 2283018). As to conditions: primary human endothelial cells (HUVEC); actives raise or lower the signal. Put shortly: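 ELISA read-out of MCP-1 from human vascular endothelial primary cells taken at 24 hours after compound exposure. Activity was fitted in both directions relative to DMSO, which served as negative control.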

Read-out in assay [6]: Human Leukocyte Antigen - DR isotype (HLADR), HLA-DRA (gene 3122)
Nature of the assay: BSK_3C_HLADR: BioMAP Diversity Plus: 3C Assay for Human Leukocyte Antigen - DR isotype (HLADR) Biomarker Activity (AID 2283019).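 For outcome: ELISA of cell-surface HLA-DR on HUVEC 24 h after dosing.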 As to conditions: primary human endothelial cells (HUVEC); actives raise or lower the signal. Put shortly: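 Compound added to primary HUVEC cultures, 24 h incubation, then HLA-DR determined by ELISA; endpoint derived by bidirectional fitting relative to DMSO negative control.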

Read-out in assay [7]: Interleukin-8 (IL8), CXCL8 (gene 3576)
Nature of the assay: BSK_3C_IL8: BioMAP Diversity Plus: 3C Assay for Interleukin-8 (IL8) Biomarker Activity (AID 2283020). The following applies: primary human endothelial cells (HUVEC); actives raise or lower the signal. Put shortly: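 ELISA read-out of IL-8 from human umbilical vein endothelium, measured 24 h after chemical dosing. Activity is expressed relative to DMSO negative control, with both increases and decreases fitted.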

Read-out in assay [8]: Monokine induced gamma interferon (MIG), CXCL9 (gene 4283)
Nature of the assay: BSK_3C_MIG: BioMAP Diversity Plus: 3C Assay for Monokine induced gamma interferon (MIG) Biomarker Activity (AID 2283021).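 For AC50: MIG protein level measured by immunoassay in the treated endothelial cultures.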 As to conditions: primary human endothelial cells (HUVEC); actives raise or lower the signal. Put shortly: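 Read-out is ELISA detection of MIG on human umbilical vein endothelial cells, taken 24 h after dosing. Gain or loss of signal was scored relative to DMSO controls using bidirectional curve fitting.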

Assay [9] in a line: BSK_3C_SRB: Viability Assessment in the BioMAP Diversity Plus: 3C Assay (AID 2283023).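 Note: fitted both ways against DMSO so a hit may be signal rise or drop.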 The following applies: primary human endothelial cells (HUVEC). Put shortly: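 Overt cytotoxicity is gauged in parallel confluent HUVEC cultures by SRB total-protein staining at the time of biomarker measurement, 24 h after dosing. Gain or loss of signal is fitted versus DMSO.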
Read-out in assay [10]: Matrix Metallopeptidase 1 (MMP1), MMP1 (gene 4312)
Put plainly: BSK_BE3C_MMP1: BioMAP Diversity Plus: BE3C Assay for Matrix Metallopeptidase 1 (MMP1) Biomarker Activity (AID 2283024). As to conditions: primary human bronchial epithelial cells; actives raise or lower the signal. Put shortly: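 Human bronchial epithelial cells (BE3C system) exposed to compound for 24 h; MMP1 then quantified by ELISA. Activity was fitted in both directions relative to DMSO.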

A short description of assay [11]: BSK_3C_Vis: BioMAP Diversity Plus: 3C Assay for Morphology Visualization (AID 2283025).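 For AC50: light microscopy image of cell morphology used as background control.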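 Note: fitted both ways so gain or loss versus DMSO counts.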 The following applies: primary human endothelial cells (HUVEC). Put shortly: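 Chemicals were added to primary human umbilical vein endothelium, cells were incubated 24 h, and morphology was then visualized by light microscopy. Gain or loss of signal was fitted bidirectionally relative to DMSO.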

Read-out in assay [12]: Pselectin, SELP (gene 6403)
Put plainly: BSK_4H_Pselectin: BioMAP Diversity Plus: 4H Assay for Pselectin Biomarker Activity (AID 2283026). The following applies: primary human endothelial cells (HUVEC); actives raise or lower the signal. Put shortly:
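ELISA read-out of P-selectin on human umbilical vein endothelium after 24 h of dosing. Values derive from bidirectional fitting relative to DMSO. Parallel SRB protein staining flagged overt cytotoxicity.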

Assay [13] in a line: BSK_4H_SRB: Viability Assessment in the BioMAP Diversity Plus: 4H Assay (AID 2283027).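 For AC50: curves fitted both ways versus DMSO so AC50 may be loss or gain.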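 Note: cells exposed to compound for 24 h before staining.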 The following applies: primary human endothelial cells (HUVEC). Put shortly: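 Absorbance at 560 nm of SRB-stained total protein served as the viability read-out in confluent primary human umbilical vein endothelium 24 h after chemical treatment. Curves were fitted bidirectionally against DMSO as negative control.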

The nature of assay [14]: BSK_BE3C_SRB: Viability Assessment in the BioMAP Diversity Plus: BE3C Assay (AID 2283028).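 For AC50: fitted both ways so AC50 may mark signal gain or loss versus DMSO.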 The following applies: primary human bronchial epithelial cells. Put shortly: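 SRB total-protein staining (0.1%, after TCA fixation) of chemically dosed human bronchial epithelial primary cells at 24 h; DMSO serves as the negative control for bidirectional curve fitting.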
Read-out in assay [15]: Thrombomodulin, THBD (gene 7056)
Nature of the assay: BSK_3C_Thrombomodulin: BioMAP Diversity Plus: 3C Assay for Thrombomodulin Biomarker Activity (AID 2283029). As to conditions: primary human endothelial cells (HUVEC); actives raise or lower the signal. Put shortly: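 Read-out is ELISA of thrombomodulin on human umbilical vein endothelium 24 h after chemical dosing. Gain or loss of signal is scored relative to DMSO. Overt cytotoxicity is checked in parallel cultures by sulforhodamine B staining.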

Read-out in assay [16]: Vascular endothelial growth factor receptor 2 (Homo sapiens) (UniProt P35968)
Nature of the assay: BSK_4H_VEGFRII: BioMAP Diversity Plus: 4H Assay for Vascular endothelial growth factor receptor 2 (VEGFR2) Biomarker Activity (AID 2283031). As to conditions: primary human endothelial cells (HUVEC); actives raise or lower the signal. Put shortly: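 In this multiplexed HUVEC system, biomarker ELISA was performed after 24 h chemical exposure. Parallel SRB staining (TCA fixation, 560 nm) tracked cytotoxicity; DMSO served as baseline.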

The target in assay [17] is human Retinoid X Receptor beta (RXRb), RXRB (gene 6257) (UniProt P28702). Put plainly: ATG_RXRb_TRANS: Attagene TRANS-FACTORIAL HepG2 Assay for human Retinoid X Receptor beta (RXRb) (AID 2283013; active = hit-call score of the fitted dose curve at least 0.9, where 1 is the maximum). Put shortly: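 Transfect HepG2 with GAL4-UAS multi-reporter constructs (chimeric NR-Gal4, TRANS format); dose compound 24 h; isolate RNA, RT-PCR, FAM primer extension, HpaI digest; quantify by capillary electrophoresis; positive direction vs DMSO.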

Assay [18] concerns the target human Vitamin D Receptor (VDR), VDR (gene 7421) (UniProt P11473). Nature of the assay: ATG_VDR_TRANS: Attagene TRANS-FACTORIAL HepG2 Assay for human Vitamin D Receptor (VDR) (AID 2283022; active = hit-call score of the fitted dose curve at least 0.9, where 1 is the maximum). Put shortly: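 Multiplexed TRANS reporter in HepG2; 24 h treatment; reporter mRNA by RT-PCR plus capillary electrophoresis; upregulation scored relative to DMSO.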
Read-out in assay [19]: Urokinase-type plasminogen activator receptor (uPAR), PLAUR (gene 5329)
Put plainly: BSK_4H_uPAR: BioMAP Diversity Plus: 4H Assay for Urokinase-type plasminogen activator receptor (uPAR) Biomarker Activity (AID 2283030). The following applies: primary human endothelial cells (HUVEC); actives raise or lower the signal. Put shortly: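 Endpoint derived via bidirectional curve fitting against DMSO baseline; readout was ELISA detection of uPAR on umbilical vein endothelial cells at 24 h post-treatment, with SRB-stained parallel cultures assessing cytotoxicity.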

Sequence of human Thyroid Receptor alpha (THRa1), THRA (gene 7067) (P10827 whole entry, looked up, the tested form may be a part): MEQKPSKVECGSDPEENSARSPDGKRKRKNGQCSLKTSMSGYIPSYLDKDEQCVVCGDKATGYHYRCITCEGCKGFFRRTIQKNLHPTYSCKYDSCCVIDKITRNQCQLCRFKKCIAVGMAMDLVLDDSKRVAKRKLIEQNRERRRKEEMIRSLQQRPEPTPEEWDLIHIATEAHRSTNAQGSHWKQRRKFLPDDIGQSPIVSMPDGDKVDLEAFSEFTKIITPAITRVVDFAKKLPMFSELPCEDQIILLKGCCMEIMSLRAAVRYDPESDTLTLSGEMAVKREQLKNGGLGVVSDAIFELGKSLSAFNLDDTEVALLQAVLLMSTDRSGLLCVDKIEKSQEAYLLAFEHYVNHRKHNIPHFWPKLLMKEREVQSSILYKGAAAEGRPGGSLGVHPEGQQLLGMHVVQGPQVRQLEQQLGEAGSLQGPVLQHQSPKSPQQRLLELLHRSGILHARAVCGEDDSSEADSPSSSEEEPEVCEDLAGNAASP
Sequence of human Retinoid X Receptor beta (RXRb), RXRB (gene 6257) (P28702 whole entry, looked up, the tested form may be a part): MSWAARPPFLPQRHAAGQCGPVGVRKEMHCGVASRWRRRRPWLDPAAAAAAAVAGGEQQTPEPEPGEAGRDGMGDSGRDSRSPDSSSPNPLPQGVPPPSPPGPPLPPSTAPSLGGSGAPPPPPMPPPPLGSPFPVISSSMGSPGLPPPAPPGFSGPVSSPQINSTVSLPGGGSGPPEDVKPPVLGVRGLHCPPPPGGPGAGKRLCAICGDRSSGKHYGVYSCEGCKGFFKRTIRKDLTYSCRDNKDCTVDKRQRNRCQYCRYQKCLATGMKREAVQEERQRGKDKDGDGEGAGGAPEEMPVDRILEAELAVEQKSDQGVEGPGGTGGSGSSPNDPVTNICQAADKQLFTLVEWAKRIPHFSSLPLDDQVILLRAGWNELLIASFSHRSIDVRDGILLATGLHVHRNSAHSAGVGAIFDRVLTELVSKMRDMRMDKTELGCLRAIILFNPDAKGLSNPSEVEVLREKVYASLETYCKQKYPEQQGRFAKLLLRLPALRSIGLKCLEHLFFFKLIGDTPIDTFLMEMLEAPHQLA
Sequence of human Vitamin D Receptor (VDR), VDR (gene 7421) (P11473 whole entry, looked up): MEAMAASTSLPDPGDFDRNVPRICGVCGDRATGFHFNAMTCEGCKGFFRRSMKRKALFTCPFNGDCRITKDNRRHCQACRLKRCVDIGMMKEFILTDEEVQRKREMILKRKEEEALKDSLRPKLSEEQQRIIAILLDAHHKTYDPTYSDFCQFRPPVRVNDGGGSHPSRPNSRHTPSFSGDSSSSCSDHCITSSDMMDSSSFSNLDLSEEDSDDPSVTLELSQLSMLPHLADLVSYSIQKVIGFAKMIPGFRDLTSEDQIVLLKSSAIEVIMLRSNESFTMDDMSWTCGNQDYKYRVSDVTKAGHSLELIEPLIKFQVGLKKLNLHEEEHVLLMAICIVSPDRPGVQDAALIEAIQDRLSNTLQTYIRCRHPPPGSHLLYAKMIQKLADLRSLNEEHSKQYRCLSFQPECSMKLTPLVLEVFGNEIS
Sequence of E-selectin (Homo sapiens) (P16581 whole entry, looked up): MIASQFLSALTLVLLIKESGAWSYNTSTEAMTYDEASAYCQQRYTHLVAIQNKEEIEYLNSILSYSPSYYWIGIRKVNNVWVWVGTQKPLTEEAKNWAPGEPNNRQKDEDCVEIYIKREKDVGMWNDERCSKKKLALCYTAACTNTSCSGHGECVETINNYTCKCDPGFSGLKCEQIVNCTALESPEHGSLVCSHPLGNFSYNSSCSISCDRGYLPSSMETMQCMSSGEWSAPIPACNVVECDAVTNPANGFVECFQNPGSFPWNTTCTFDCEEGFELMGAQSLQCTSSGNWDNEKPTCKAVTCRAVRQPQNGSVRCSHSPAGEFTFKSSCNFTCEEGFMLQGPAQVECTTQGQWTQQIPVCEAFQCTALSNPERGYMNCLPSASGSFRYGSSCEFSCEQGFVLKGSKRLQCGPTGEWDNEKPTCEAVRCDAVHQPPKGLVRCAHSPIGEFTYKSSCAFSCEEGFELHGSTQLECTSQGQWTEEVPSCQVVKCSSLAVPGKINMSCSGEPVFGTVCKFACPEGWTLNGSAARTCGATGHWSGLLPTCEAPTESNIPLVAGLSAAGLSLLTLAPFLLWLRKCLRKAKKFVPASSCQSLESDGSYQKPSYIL

`CCN(CC)N=O`: the molecule was classed as inactive in assay [1], in [2], in assay [3], in [4], in [5] and in assay [6]. Further, the outcome in assay [7], in assay [8], in [9], in [10], in [11] and in assay [12] was inactive. Besides, the outcome in [13], in assay [14], in assay [15] and in assay [16] was inactive.
As for `CC(C)N(Cc1ccccc1)C(=O)C(C)(C)C`, the call in assay [17], in [2], in assay [3], in assay [4], in [5] and in assay [6] was inactive. For the same molecule, the outcome in assay [7], in [8], in assay [18], in assay [9], in assay [10] and in [11] was inactive. The result in assay [12], in assay [13], in assay [14] and in assay [16] was inactive.
Take `CCCCCCCCn1sccc1=O`: the AC50 in assay [17] is 15.4 µM (active); in assay [2] it was 12.6 µM (active); in assay [3], 8.59 µM (active); in assay [4], 9.73 µM (active); in assay [5] it was 8.07 µM (active); in assay [6], 5.11 µM (active). The half-maximal activity concentration (AC50) was 12.4 µM (active) in assay [7]; 11.6 µM (active) in [8]; 20.8 µM (active) in assay [9]; 15.1 µM (active) in assay [10]; 12.9 µM (active) in assay [11]; 8.69 µM (active) in [12]. Moreover, the results for the AC50 in assay [13], in [14] and in [19] were 21 µM (active), 12.8 µM (active) and 10.5 µM (active), respectively. In addition, the result in assay [16] was inactive.
For the molecule `CCCSC(=O)N(CCC)CCC`, the AC50 in assay [17] was 34.1 µM (active). Also, the call in assay [1], in [2], in assay [3], in assay [4], in [5] and in assay [6] was inactive. The result in [7], in assay [8], in [18], in [9], in assay [11] and in assay [12] was inactive. Moreover, the result in assay [13], in assay [14], in assay [19] and in [16] was inactive.
On to `Cc1ccc(N=C=O)cc1N=C=O`, for which the result in [2], in assay [3], in assay [4], in assay [5], in [6] and in assay [7] was inactive. In addition, the outcome in [8], in [18], in [9], in assay [11], in [12] and in assay [13] was inactive. Moreover, the result in assay [14], in assay [19] and in assay [16] was inactive.
For `Nc1cc(Cl)cc(C(=O)O)c1Cl`, the molecule was called inactive in assay [1], in [2], in [3], in assay [4], in assay [5] and in assay [6]. In addition, the outcome in assay [7], in assay [8], in assay [9], in assay [11], in assay [12] and in [13] was inactive. The outcome in assay [14], in assay [15] and in assay [16] was inactive.
For the molecule `Clc1ccccc1Cl`, the result in assay [2], in assay [3], in [4], in assay [5], in [6] and in assay [7] was inactive. In addition, the outcome in assay [8], in assay [18], in [9], in assay [10], in [11] and in assay [12] was inactive. Also, the outcome in assay [13], in [14], in assay [15] and in assay [16] was inactive.
On to `Cn1cc(-c2ccccc2)c(=O)c(-c2cccc(C(F)(F)F)c2)c1`, for which the result in [2], in [3], in assay [4], in assay [5], in assay [6] and in [7] was inactive. The outcome in assay [8], in assay [9], in assay [11], in assay [12], in [13] and in assay [14] was inactive. The outcome in assay [19] and in assay [16] was inactive.

Values taken from PubChem BioAssay (EPA / NIEHS).
